This note sets out measurements from PubChem BioAssay (EPA / NIEHS).

Each structure is given as a SMILES string. Active and inactive are the calls of the source. The calls were made as follows: active = hit-call score of the fitted dose curve at least 0.9, where 1 is the maximum; inactive = score below 0.9.

Read-out in experiment [1]: Cyclin D1 (CCND1), CCND1 (gene 595)
Put plainly: LTEA_HepaRG_CCND1: Life Technologies and Expression Analysis (LTEA) Assay for Cyclin D1 (CCND1) using HepaRG (AID 2283451). As to conditions: mRNA level, 48 h; actives raise or lower the signal. The gist of the method:
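Expression of CCND1 was quantified by qRT-PCR on Fluidigm arrays using ACTB, GAPDH and POLR2A as reference genes. HepaRG cultures, plated 48 h beforehand, were dosed for 48 h at up to 100 uM (half-log, 8 points) in 0.5% DMSO.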

Read-out in experiment [2]: catalase (CAT), CAT (gene 847)
Put plainly: LTEA_HepaRG_CAT: Life Technologies and Expression Analysis (LTEA) Assay for catalase (CAT) using HepaRG (AID 2283452). As to conditions: mRNA level, 48 h; actives raise or lower the signal. The gist of the method:
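Expression of CAT was quantified by TaqMan qRT-PCR with ACTB/GAPDH/POLR2A normalization after 48 h chemical exposure of HepaRG. Eight-point half-log series, top 100 uM, in 0.5% DMSO; gain or loss fitted against vehicle.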

Read-out in experiment [3]: flavin-containing dimethylaniline monooxygenases 3 (FMO3), FMO3 (gene 2328)
Nature of the experiment: LTEA_HepaRG_FMO3: Life Technologies and Expression Analysis (LTEA) Assay for flavin-containing dimethylaniline monooxygenases 3 (FMO3) using HepaRG (AID 2283453).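 As to AC50: differentiated human HepaRG liver cells in serum-free induction medium.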 The note with it: mRNA level, 48 h; actives raise or lower the signal. The gist of the method: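 FMO3 transcript quantified by TaqMan qRT-PCR against three housekeeping genes after 48 h chemical exposure of HepaRG cells. Eight-point half-log series, top 100 uM, 0.5% DMSO vehicle; phenobarbital 1mM induction control; up- or down-regulation fitted.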

Read-out in experiment [4]: Cytochrome P450 (CYP1A1), CYP1A1 (gene 1543)
Nature of the experiment: LTEA_HepaRG_CYP1A1: Life Technologies and Expression Analysis (LTEA) Assay for Cytochrome P450 (CYP1A1) using HepaRG (AID 2283454). The note with it: mRNA level, 48 h; actives raise or lower the signal. In short, it runs like this: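 CYP1A1 transcript levels measured by Fluidigm qRT-PCR against three housekeeping genes, 48 h after chemical dosing of human HepaRG cells (highest concentration 100 uM, half-log steps, 0.5% DMSO vehicle). Gain or loss of signal fitted relative to DMSO.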

Read-out in experiment [5]: CFLAR gene, CFLAR (gene 8837)
Nature of the experiment: LTEA_HepaRG_CFLAR: Life Technologies and Expression Analysis (LTEA) Assay for CFLAR gene using HepaRG (AID 2283455). As to conditions: mRNA level, 48 h; actives raise or lower the signal. The gist of the method: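 Transcript level by qRT-PCR (normalized to ACTB, GAPDH and POLR2A) after 48 h chemical exposure of HepaRG cells, top concentration 100 uM with half-log steps, 0.5% DMSO vehicle, duplicates; fitted bidirectionally against DMSO baseline.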

Read-out in experiment [6]: Forkhead box O1 (FOXO1), FOXO1 (gene 2308)
Nature of the experiment: LTEA_HepaRG_FOXO1: Life Technologies and Expression Analysis (LTEA) Assay for Forkhead box O1 (FOXO1) using HepaRG (AID 2283456). As to conditions: mRNA level, 48 h; actives raise or lower the signal. In short, it runs like this: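 FOXO1 transcript quantified by qRT-PCR after 48 h chemical exposure (top 100 uM, half-log steps, 0.5% DMSO) of HepaRG cells, housekeeping-normalized (ACTB/GAPDH/POLR2A). Changes fitted in both directions relative to vehicle.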

Experiment [7] is described as follows: CEETOX_H295R_TESTO: CeeTox H295R High-throughput Steroidogenesis Assay for Testosterone (TESTO) (AID 2283457). As to conditions: actives raise or lower the signal. The procedure: CEETOX_H295R is a cell-based, multiplexed-readout assay that uses H295R, a human adrenal gland cell line, with measurements taken at 48 hours after chemical dosing in a 96-well plate.CEETOX_H295R_TESTO is one of 23 assay component(s) measured or calculated from the CEETOX_H295R assay. It is designed to make measurements of hormone induction, a form of inducible reporter, as detected with […] by HPLC-MS-MS technology.Data from the assay component CEETOX_H295R_TESTO was analyzed into 1 assay endpoint. This assay endpoint, CEETOX_H295R_TESTO, was analyzed with bidirectional fitting relative to DMSO as the negative control and baseline of activity. Using a type of inducible reporter, gain or loss-of-signal activity using HPLC-MS-MS was used to understand synthesis of Testosterone in H295R cell line at 48hr of chemical exposure. To generalize the intended target to other relatable targets, this assay endpoint is annotated to the steroid hormone intended target family, where the subfamily is androgens.
Cell culture and media preparation procedures were conducted in accordance with OECD Test No. 456 guidelines, with minor modifications. H295R cells (ATCC CRL-2128) were expanded for 5 passages and frozen in batches in liquid nitrogen. Prior to the steroidogenesis assay, H295R cells were thawed and passed at least 4 times. The maximum passage was 10. Cells were maintained in a 1:1 mixture of DMEM/F12 supplemented with 5ml/L ITS+ Premix (BD Bioscience) and 12.5 ml/L Nu-Serum (BD Bioscience). After seeding cells into 96-well plates at 50-60% confluency, cells were allowed to adhere overnight. […] Test chemicals were incubated for 48 hours, then the medium was removed and split into 2 vials containing approximately 75uL each, and stored at -80 C prior to hormone analysis. For steroid quantification, media samples were shipped to OpAns, LLC (Durham, NC) on dry ice, and samples were thawed to room temperature prior to liquid-liquid extraction. Steroid hormones were extracted from media samples using methyl tertbutyl ether (MTBE). An extra derivatization with dansyl chloride was included for estrogen (estrone and estradiol) detection only. Steroid hormones were separated by HPLC, eluted using a reverse phase C18 gradient with electrospray positive ionization, followed by quantification by tandem mass spectrometry (MS/MS). Data were acquired on a MassHunter Workstation Acquisition version B03.01 (Agilent Technologies, Inc.) and processed using MassHunter Quantitative Analysis for QQQ. Accuracy was determined for each hormone analyte from 3 standards to determine upper and lower limits of quantification (ULOQ and LLOQ, respectively) using a 7-point standard curve. Precision and accuracy of the extraction and quantification methods were calculated as the percent relative standard deviation (%RSD) of the spiked standards and percent spiked standard recovered, respectively. […] Test medium was removed following chemical exposure, and cell viability was evaluated in the same wells by MTT. MTT procedures were as follows: after removal of test medium, 500 uL of 0.5 mg/ml of 3-[4,5-dimethylthiazol-2-y]2,5-diphenyltetrazoliumbromide solution was added to the cells. Following a 4-hour incubation at 37 C and 5% CO2 to allow formazan-crystal formation, the MTT solution was removed and blue formazan salt crystals were solubilized using 500uL anhydrous isopropanol with shaking for 20 minutes. Absorbance was read at 570 and 650nm using a Packard Fusion microplate reader. Background correction of absorbance units was used to determine percent change relative to controls. […] When a test chemical reduced cell viability to 20% - 70%, the test chemical was diluted 10-fold and re-evaluated, but if cell viability was <20%, then the test chemical was diluted 100-fold and re-evaluated. Test chemical dilutions were made until cell viability was >/=70%. MTT assays were also conducted for duplicates of all concentrations of chemicals tested in concentration-response studies. […]

Read-out in experiment [8]: growth arrest and DNA damage 45 (GADD45A), GADD45A (gene 1647)
Put plainly: LTEA_HepaRG_GADD45A: Life Technologies and Expression Analysis (LTEA) Assay for growth arrest and DNA damage 45 (GADD45A) using HepaRG (AID 2283458). The note with it: mRNA level, 48 h; actives raise or lower the signal. In short, it runs like this: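 Transcript induction or loss, quantified by TaqMan qRT-PCR against three housekeeping genes, is the read-out. HepaRG cells received chemicals for 48 h across eight half-log concentrations from 100 uM in 0.5% DMSO; gain and loss fitted relative to DMSO.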

Read-out in experiment [9]: Forkhead box O3 (FOXO3), FOXO3 (gene 2309)
Nature of the experiment: LTEA_HepaRG_FOXO3: Life Technologies and Expression Analysis (LTEA) Assay for Forkhead box O3 (FOXO3) using HepaRG (AID 2283459). The note with it: mRNA level, 48 h; actives raise or lower the signal. The gist of the method: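 FOXO3 transcript measured by qRT-PCR (normalized to ACTB, GAPDH, POLR2A) after 48 h exposure of HepaRG cells in serum-free induction medium. Duplicates, eight half-log concentrations up to 100 uM, 0.5% DMSO; gain or loss fitted against DMSO.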

Read-out in experiment [10]: ABC Transporter (ABCB1), ABCB1 (gene 5243)
Nature of the experiment: LTEA_HepaRG_ABCB1: Life Technologies and Expression Analysis (LTEA) Assay for ABC Transporter (ABCB1) using HepaRG (AID 2283460). As to conditions: mRNA level, 48 h; actives raise or lower the signal. The gist of the method: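 ABCB1 transcript level measured by TaqMan qRT-PCR against three housekeeping genes after 48 h chemical exposure of differentiated HepaRG cells. Top concentration 100 uM, half-log steps, eight points, 0.5% DMSO vehicle; bidirectional fit relative to DMSO.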

A word on the AC50: it is the concentration at which the activity in the assay is half-maximal. Turning to `CCOC(=O)CC(SP(=S)(OC)OC)C(=O)OCC` (configuration not stated), the outcome in [1], in experiment [2], in experiment [3], in experiment [5], in experiment [6] and in [7] was inactive. Also, the compound was called inactive in experiment [8], in experiment [9] and in experiment [10]. In experiment [4], the AC50 is 22.8 µM (active).

On to `CCOc1cc(Oc2ccc(C(F)(F)F)cc2Cl)ccc1[N+](=O)[O-]`, for which the result in [1], in experiment [5], in [6], in [8], in [9] and in [10] was inactive. In addition, the figures for the AC50 in experiment [2], in experiment [3] and in experiment [4] were 36.2 µM (active), 50 µM (active) and 9.84 µM (active), respectively.

Turning to `COc1cnc(OC)n2nc(NS(=O)(=O)c3c(OCC(F)F)cccc3C(F)(F)F)nc12`, the compound was called inactive in experiment [1], in experiment [2], in experiment [3], in experiment [5], in [6] and in experiment [8]. The call in experiment [9] was inactive. In addition, the figures for the AC50 in experiment [4] and in experiment [10] were 32.8 µM (active) and 23.3 µM (active), respectively.

For the compound `CCCCOC(=O)c1ccccc1C(=O)OCCCC`, the outcome in experiment [1], in experiment [2], in experiment [3], in experiment [4], in [5] and in experiment [6] was inactive. For the same compound, the compound was classed as inactive in experiment [8], in [9] and in experiment [10].

For `CC(C)(C)c1ccc(CSc2cnn(C(C)(C)C)c(=O)c2Cl)cc1`, the compound was classed as inactive in experiment [1] and in [5]. For the same compound, the concentration at half-maximal activity (AC50) in experiment [2] is 1.85 µM (active); in [3], 2.68 µM (active); in experiment [4] it was 14.2 µM (active); in experiment [6], 2.12 µM (active); in [8] it was 1.99 µM (active); in experiment [9], 1.49 µM (active). The AC50 in experiment [10] was 4.66 µM (active).

For `COc1nc(NC(C)C)nc(NC(C)C)n1`, the compound was classed as inactive in experiment [1], in experiment [2], in experiment [3], in experiment [5], in experiment [6] and in [8]. Further, the compound was classed as inactive in experiment [9]. Further, the AC50 is 36 µM (active) in [4] and 9.31 µM (active) in experiment [10].

Take `COC(=O)C(C)Oc1ccc(Oc2ccc(Cl)cc2Cl)cc1` (configuration not stated): the call in experiment [1], in [2], in [3], in experiment [5], in experiment [8] and in [9] was inactive. Further, the result in experiment [10] was inactive. Moreover, the concentration at half-maximal activity (AC50) in experiment [4] is 38.3 µM (active); in experiment [6], 13.7 µM (active).

In the case of `C#CCOS(=O)OC1CCCCC1Oc1ccc(C(C)(C)C)cc1` (configuration not stated), the compound was classed as inactive in [1], in experiment [4] and in experiment [9]. Moreover, the concentration at half-maximal activity (AC50) is 20.5 µM (active) in [2]; 27.2 µM (active) in [3]; 27.4 µM (active) in experiment [5]; 32 µM (active) in experiment [6]; 50 µM (active) in experiment [8]; 50 µM (active) in experiment [10].

Regarding `CCNc1nc(Cl)nc(NC(C)C)n1`, the result in experiment [1], in [2], in experiment [3], in experiment [5], in experiment [6] and in experiment [8] was inactive. For the same compound, in [9], the result was inactive. Moreover, the AC50 was 40.5 µM (active) in experiment [4] and 21.2 µM (active) in [10].
